The results in this text go back to the supplement of paper PMC6555819.

What all share (assay): PBM binding z-score (relative to random genomic background probes); higher = stronger binding; sequences stand for … in GC…GCGATTGACAGCGTAGAATGAAGG
Assay [1] has as its system RARb homodimer (NR concentration 270 nM). Put shortly: (§1)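 Random background probes are the reference for binding z-scores. These scores derive from regression-normalized fluorescence on custom Agilent 4×180K protein-binding microarrays incubated 1 h with ligand-free nuclear receptor dimers. Binding was detected with antibodies against each partner (one per run).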
Assay [2] deals with RARg:RXRa (NR concentration 270 nM, RXRa partner concentration 90 nM). Put shortly:
as §1

For assay [3], the system named is RARg homodimer (NR concentration 270 nM). In a few lines:
as §1

For assay [4], the system named is RXRa DBDmut IVT, anti-RXR (DBD mutation: RXRa K156A/R161A, NR concentration 90 nM). In a few lines: as §1
The subject of assay [5] is RXRa homodimer (NR concentration 180 nM). In a few lines: as §1
Assay [6] has as its system THRa:RXRa (NR concentration 90 nM, RXRa partner concentration 90 nM). In a few lines: as §1
The subject of assay [7] is THRa homodimer (NR concentration 90 nM). In a few lines: as §1
Assay [8] concerns VDR homodimer (NR concentration 270 nM). Put shortly: as §1

Consider AGTCAAAGTTCAGGACGAGGTAACGCAAAGCACG, for which the PBM binding z-score came out at 3.22 in assay [1]; 4.76 in assay [2]; 4.54 in assay [3]; 2.81 in assay [4]; 3.06 in assay [5]; 3.75 in assay [6]. In addition, the PBM binding z-score in assay [7] and in assay [8] was 1.73 throughout.
In the case of TAGCCTAGGTCTTGCGGGCCAGTATAGTGTCGGC, the PBM binding z-score in assay [1] is -0.413; in assay [2], -0.507; in assay [3], -0.639; in assay [4] it was -1.09; in assay [5] it was -0.623; in assay [6], -0.606. For the same sequence, the figures for the PBM binding z-score in assay [7] and in assay [8] were -1.12 and -1.13, respectively.
ATCGAAAGGTCGACTAGGTGAGTATACACCGTTT: the PBM binding z-score worked out at 2.66 in assay [1]; 4.11 in assay [2]; 3.91 in assay [3]; 0.992 in assay [4]; 4.12 in assay [5]; 2.86 in assay [6]. For the same sequence, the PBM binding z-score in assay [7] stood at 0.0406; in assay [8] it was 1.09.
Turning to TCTATTAGTTGATTAGGGAAACCGAAACAGCGGA, the PBM binding z-score stood at 0.0312 in assay [1]; 0.311 in assay [2]; 0.329 in assay [3]; 1.18 in assay [4]; 0.472 in assay [5]; 0.12 in assay [6]. Further, the PBM binding z-score in assay [7] came out at 0.159; in assay [8], 0.507.
As for GCTAACAGGCCATTTGGGTCACTCAATGACGGGC, the PBM binding z-score was 2.13 in assay [1]; 1.1 in assay [2]; 1.63 in assay [3]; 0.69 in assay [4]; 1.06 in assay [5]; 2.13 in assay [6]. The results for the PBM binding z-score in assay [7] and in assay [8] were 0.884 and 0.601, respectively.
With TAGCTTAGGTCATTCAGGGGCCAGTATAGAAAGC, the PBM binding z-score in assay [1] came to 3.41; in assay [2], 6.43; in assay [3], 5.18; in assay [4] it was 2.36; in assay [5], 3.35; in assay [6], 3.72. Further, the PBM binding z-score in assay [7] is 1.83; in assay [8], 1.69.
Take ATACCAAGGTGATCGTGAGGTCTTTGATACTAAC: the PBM binding z-score in assay [1] turned out to be 0.992; in assay [2], 0.797; in assay [3] it was 0.392; in assay [4], 0.0771; in assay [5], 0.435; in assay [6], 2.38. Also, the PBM binding z-score in assay [7] was 1.65; in assay [8], 0.438.
In the case of ATCAAAAGGTCGTGAGGTGAGTATACAGAAAGGC, the PBM binding z-score in assay [1] stood at 3.41; in assay [2], 4.87; in assay [3] it was 4.4; in assay [4] it was 1.25; in assay [5] it was 5.51; in assay [6], 3.49. Further, the PBM binding z-score in assay [7] was found to be 1.89; in assay [8], 1.49.
Take CCGACTAGGGCAAAGGTTACCATACTCAGTACGA: the PBM binding z-score in assay [1] worked out at 2.48; in assay [2] it was 3.78; in assay [3] it was 2.11; in assay [4] it was 0.743; in assay [5], 4.2; in assay [6], 2.14. For the same sequence, the PBM binding z-score in assay [7] was -0.117; in assay [8] it was 0.229.
Consider TTACCAAGCTGAAGGTCGTTGATCCCTCTGTAGA, for which the PBM binding z-score is 0.756 in assay [1]; 0.152 in assay [2]; -0.231 in assay [3]; -0.269 in assay [4]; 1.13 in assay [5]; 0.571 in assay [6]. For the same sequence, the PBM binding z-score in assay [7] was -0.583; in assay [8], 0.305.
CGTCCAAGGTCATAGGAGGTCAGGGAAGACAGAT: the PBM binding z-score in assay [1] turned out to be 5.2; in assay [2] it was 6.79; in assay [3], 7.15; in assay [4] it was 3.89; in assay [5] it was 6.99; in assay [6], 5.41. Also, the PBM binding z-score in assay [7] came out at 3.54; in assay [8], 4.28.
GGAACGAGGGCAGAGTTGATAGCATCTGTCGACG: the PBM binding z-score in assay [1] is 0.448; in assay [2], 0.934; in assay [3] it was 1.12; in assay [4], 1.49; in assay [5], 0.588; in assay [6] it was 0.324. Moreover, the PBM binding z-score in assay [7] was -0.629; in assay [8] it was 0.314.
For the sequence CCGACTGGGGCAAAGATTACCATACTCAGTACGA, the PBM binding z-score in assay [1] is -0.379; in assay [2] it was 0.0799; in assay [3] it was 0.405; in assay [4], 0.314; in assay [5] it was -0.0917; in assay [6], -0.407. Besides, the PBM binding z-score in assay [7] is -0.518; in assay [8], -0.37.
For CCTATTAATTGACCATAAGGGCAACCGAAGCTCG, the PBM binding z-score in assay [1] is 1.91; in assay [2], 0.926; in assay [3] it was 1.1; in assay [4], 0.931; in assay [5], 0.841; in assay [6], 1.63. For the same sequence, the results for the PBM binding z-score in assay [7] and in assay [8] were 1.81 and 1.85, respectively.
